# DT40 TDP1 CPT: growth inhibition of DT40 Tdp1-/-;hTDP1 cells with camptothecin (screen for TDP1 inhibitors); Potency, µM (titrated, usually from 46.2 µM), inactives show top-dose activity change, negative = growth inhibition, most hits filed as inhibitors; chicken DT40 Tdp1-/-;hTDP1 cells + 20 nM CPT, ATP luminescence, 48 h; AID 686979; actives 12% (n = 420,000); also: potency is read from the fitted curve at half-maximal effect; nearly all actives have a fitted effect of over 55% in size
#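 Chicken DT40 Tdp1-/- cells complemented with human TDP1, 400 cells/well, exposed to compounds plus 20 nM camptothecin for at least 48 h at 37 C; viability read as ATP content by CellTiter-Glo luminescence.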
# Gal4-VP16 FLuc: counter-screen for ROR gamma inhibitors: Gal4-VP16 reporter; Drosophila S2 Gal4-VP16 UAS-luciferase, luminescence, 20 h; Potency, µM (highest dose often 53.6 µM), for the others: at the highest dose activity, negative = inhibition, most hits filed as inhibitors; actives 3.5% (n = 310,000);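 also: Gal4-VP16 expression switched on by copper sulfate through the metallothionein promoter; potency is read from the fitted curve at half-maximal effect; nearly all actives have a fitted effect of over 50% in size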
# TDP1 cell noCPT: qHTS for Inhibitors of human tyrosyl-DNA phosphodiesterase 1 (TDP1): qHTS in cells in absence of CPT; Potency, µM (highest dose often 46.2 µM), inactives show top-dose activity change, negative = growth inhibition, usual class: inhibitors; DT40 Tdp1-/- hTDP1 cells, no CPT, ATP luminescence, 48 h; actives 15% (n = 420,000); AID 686978, 2013; also: potency is read from the fitted curve at half-maximal effect; nearly all actives have a fitted effect of over 55% in size
#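 Stably hTDP1-transfected Tdp1-null chicken DT40 cells were treated with library compounds minus camptothecin and grown for at least 48 hr at 37 °C, after which cellular ATP was quantified by luminescence.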
# LDHA block: inhibitors of human lactate dehydrogenase A. activity change, % (values are at about 110 or 230 µM). P00338. actives 0.15% (n = 480,000). purified LDHA, NADH/diaphorase-resazurin fluorescence; active compounds read low; in the data active = activity change below about -30%; inconclusive = mostly about -25% to -30%;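 also: plate controls were DMSO wells for no effect and wells without enzyme for full effect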
#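 Human LDH5 at 2 nM final in Tris HCl pH 7.4 with 0.06 mM NADH and 0.2 mM pyruvate, reacted 5 minutes at room temperature. Remaining NADH coupled via diaphorase/resazurin; resorufin fluorescence read at 0 and 20 minutes, normalized to enzyme-free and DMSO wells.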
# RORgamma inh: inhibitors of mouse ROR gamma transcriptional activity. P51450. Drosophila S2 Gal4-RORgamma UAS-luciferase reporter, 20 h. Potency, µM (top dose mostly 53.6 µM), without a hit: top-dose activity change, negative = inhibition, most hits filed as inhibitors. actives 5.4% (n = 310,000). AID 2551; also: potency is read from the fitted curve at half-maximal effect; nearly all actives have a fitted effect of over 60% in size
# Target sequence (P51450 whole entry, looked up, the tested form may be a part): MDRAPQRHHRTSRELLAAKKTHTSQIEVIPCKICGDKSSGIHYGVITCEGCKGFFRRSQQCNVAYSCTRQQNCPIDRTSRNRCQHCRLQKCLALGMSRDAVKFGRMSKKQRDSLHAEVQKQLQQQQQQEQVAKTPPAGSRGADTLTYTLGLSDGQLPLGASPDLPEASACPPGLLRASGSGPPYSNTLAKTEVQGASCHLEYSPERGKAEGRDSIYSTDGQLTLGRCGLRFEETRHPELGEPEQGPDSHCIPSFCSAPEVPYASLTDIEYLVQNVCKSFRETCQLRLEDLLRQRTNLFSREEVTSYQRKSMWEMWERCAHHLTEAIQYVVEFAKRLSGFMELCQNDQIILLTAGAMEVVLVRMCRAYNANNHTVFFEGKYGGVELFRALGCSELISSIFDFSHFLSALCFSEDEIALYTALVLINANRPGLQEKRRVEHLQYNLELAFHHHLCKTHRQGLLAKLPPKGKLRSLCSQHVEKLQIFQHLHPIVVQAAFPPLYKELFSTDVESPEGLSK
#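 In this cell-based reporter format, copper sulfate (700 uM final) drives Gal4–ROR gamma fusion expression from a metallothionein promoter in Drosophila Schneider cells; compounds preincubated 1 hr, reporter read after 20 hr at ambient temperature.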
# IL-1B inflam inh: inflammasome signaling inhibition, IL-1 beta readout; actives 4.7% (n = 360,000); THP-1 LPS/ATP IL-1B secretion, AlphaLISA, 16 h; active compounds read low; AID 743279; activity change, % at 57.5 µM; in the data active = activity change below about -50%; inconclusive = mostly about -30% to -49%
#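 Secreted IL-1B measured by AlphaLISA bead assay after 16 h compound exposure of THP-1 cells; compounds (final up to 57.5 uM) added 1 h before LPS (250 ng/mL) and ATP (1.25 mM) stimulation; lower signal means less secretion.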
# Numbers without * were called inactive; ? = inconclusive; nt = no result shown. A selection: hits, their analogues and other compounds. The true share with any hit is near 18%. Unless noted, calls follow the shape of the dose curve; as a rule, active = well fitted curve in the direction sought with a large enough effect; inconclusive = small, poorly fitted or top-dose-only effect, or another doubt; inactive = no such curve, though single readings can be large; an effect the other way counts as inactive or inconclusive. Unless noted, % is scaled to controls: 0 for no effect and ±100 for the full control effect.
SMILES,DT40 TDP1 CPT,Gal4-VP16 FLuc,TDP1 cell noCPT,LDHA block,RORgamma inh,IL-1B inflam inh
CCc1nc(N2CCC3(CC2)OCCO3)c2nnn(Cc3ccccc3Cl)c2n1,?,-4.9%,16.4µM*,-5.6,24.2%,?
CN(C)c1ccc(-c2nc3cnccn3c2Nc2ccc3c(c2)OCCO3)cc1,-29.5%,-10.2%,-5.7%,-1.1,0.5%,2.6
CN(C(=O)COC(=O)c1cnc(Cl)c(Cl)c1)C1CCS(=O)(=O)C1 (configuration not stated),-25.2%,-5.6%,-24.9%,-3.4,-2.5%,-86.0*
COC(=O)c1c(NC(=O)Cc2coc3cc(C)ccc23)sc2c1CCC2,-29.6%,nt,3.26µM*,-0.5,nt,nt
CC1(C)Cc2nc3sc4c(SCC(=O)O)ncnc4c3cc2CO1,-1.8%,14.1µM*,?,-3.6,8.91µM*,-7.5
CC(=O)c1ccc(N2CCN(C(=O)CCN3C(=S)NC(C)(C)CC3C)CC2)cc1 (configuration not stated),-16.3%,22.7%,-16.4%,-4.7,?,18.4
Cc1cc2oc3c(c(=O)c2cc1C)C(c1ccc(C(C)C)cc1)N(CCCN1CCOCC1)C3=O (configuration not stated),20.6µM*,?,?,-1.1,12.6%,-3.8
COc1ccc(C(=O)NC(c2ccccc2Cl)c2cc(Cl)c3cccnc3c2O)cc1 (configuration not stated),8.2µM*,nt,13µM*,3.9,nt,nt
Clc1ccc(CSc2nnc(-c3ccc4c(c3)OCO4)o2)cc1,-1.3%,9.8%,-7.7%,-8.9,35.0%,-8.6
CCCCNC(=O)CN1CCN(c2nc(C(F)(F)F)nc3ccccc23)CC1,nt,nt,nt,-2.7,nt,nt
CCn1ccc2c(OCC(=O)Nc3ccccc3C(F)(F)F)cccc2c1=O,14.6µM*,nt,20.6µM*,-3.2,nt,nt
CC(=O)NCCNC(=O)C1(C)Cc2c(-c3ccc(C(N)=O)cc3)ccnc2O1 (configuration not stated),-0.1%,nt,0.4%,-10.1,nt,14.9
Cc1ccc(OCC(=O)Nc2c(C)nn(-c3ccccc3)c2C)c(Br)c1,?,nt,23.1µM*,-13.2,nt,?
O=C(O)c1ccc(N2CCOCC2)nc1,nt,nt,nt,10.1,nt,nt
CCOc1ccc(NC(=O)c2ccccc2OCC(=O)c2ccccc2)cc1,23.1µM*,-7.3%,16.4µM*,0.2,-6.8%,-9.7
CC1(C)Cc2nc3sc4c(N(CCO)CCO)ncnc4c3cc2CO1,-29.1%,-15.5%,?,0.5,37.4%,-1.8
COc1ccc(NC2=C(C(=O)N3CCOCC3)S(=O)(=O)c3ccccc32)cc1,nt,nt,nt,-8.0,nt,nt
N#Cc1ccsc1NC(=O)CSc1nnc(-c2ccccc2Cl)n1C1CCCC1,nt,nt,nt,-4.1,nt,nt
CCCNC(=O)C12CCC(C)(c3nc4cc(C)c(C)cc4nc31)C2(C)C (configuration not stated),18.4µM*,-4.2%,23.1µM*,7.1,-13.3%,-9.9
CCOc1ccc(C(=O)Nc2ccc3sc(NC(=O)C(C)C)nc3c2)cc1,nt,nt,nt,-3.9,nt,nt
CC(=O)c1nc2ccccc2n1CCc1ccccc1,-28.9%,2.6%,-19.8%,-1.8,-3.4%,58.0
COc1ccc(C2/C=C\CN(S(=O)(=O)c3ccc(C)cc3)C(C)C(=O)N2Cc2ccc(F)cc2)cc1 (configuration not stated),nt,-7.5%,nt,nt,14.9%,nt
CCOc1ccc(NS(=O)(=O)c2ccc(C(=O)N3CCN(c4ncccn4)CC3)cc2)cc1,9.2µM*,?,8.2µM*,-2.7,-12.2%,0.0
CCc1cccc(C)c1Nc1c(-c2ccsc2)nc2ncccn12,5.8µM*,nt,7.31µM*,1.3,nt,nt
Cc1ccc2nc(SC(C(=O)c3ccccc3)c3ccccc3)nc(C)c2c1 (configuration not stated),?,15.8µM*,14.6µM*,2.3,?,31.4
COCCn1c(=O)cnc2cnc(Nc3ccccc3)nc21,9.2µM*,?,14.6µM*,nt,-33.2%,nt
COc1cc(OC)c(NC(=O)CSCc2cc(=O)n3cccc(C)c3n2)cc1Cl,nt,nt,nt,-0.5,nt,nt
CCCCOc1ncnc2c1[nH]c1ccc(OCC)cc12,-17.6%,4.7%,-17.8%,-2.6,1.5%,23.1
